# High-throughput results: PubChem BioAssay, several laboratories
# Hits are enriched below; roughly 3.1% of the tested compounds scored in any of these assays.
# Autofluor counter: flagged as autofluorescent in microsphere protease counterscreen; compound autofluorescence counterscreen, microsphere flow cytometry; active compounds read high; actives 3.1% (n = 360,000); AID 624483; fluorescence intensity (no concentration beside the values); in the data active means fluorescence intensity above about 16000; inconclusive means no clear call, values can overlap the other calls
# Anthrax LF prot: blocks Bacillus anthracis lethal factor protease; P15917; multiplex microsphere protease cleavage assay, LF; inhibition, % at 10 µM; actives 0.12% (n = 360,000); further: plate controls were buffer without enzyme for full effect and enzyme alone for no effect
# BoNT-A LC inh2: blocks Botulinum neurotoxin A light chain protease | multiplex microsphere protease substrate cleavage, flow cytometry | inhibition, % at 10 µM | actives 0.17% (n = 360,000); further: plate controls were buffer without enzyme for full effect and enzyme alone for no effect
# SSB-PriA inh: inhibitors of Klebsiella pneumoniae PriA binding to SSB C-terminal tail; AlphaScreen SSBct-PriA binding, biotinylated peptide; inhibition, % at 33 µM; actives 0.6% (n = 430,000); in the data active means inhibition mostly above about 37%, no sharp cut-off; inactive means mostly below about 20%;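 further: plate controls were negative control peptide for no effect and reference peptide for full effect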
# BoNT F protease: blocks Botulinum neurotoxin F light chain protease. AID 588497. inhibition, % at 10 µM. actives 0.22% (n = 360,000). Multiplex microsphere protease cleavage assay, flow cytometry; in the data active means inhibition above about 35%, passing the limit was not always enough; inconclusive means no clear call, values can overlap the other calls; further: plate controls were buffer without enzyme for full effect and enzyme alone for no effect
# The depositor's hits bear a star; ? = inconclusive; . = no result given. Unless noted, no stated cut-off is given here; in the data, active means inhibition above about 30%; inconclusive means no clear call, values can overlap the other calls; inactive means below that.
SMILES,Autofluor counter,Anthrax LF prot,BoNT-A LC inh2,SSB-PriA inh,BoNT F protease
COc1ccc(-c2cn3c(C)c(C(=O)Nc4ccncc4)sc3n2)cc1,5751,-6.4,0.2,-4.8,-4.7
COCCCNC(=S)NN=Cc1ccc(O)cc1O,.,.,.,46.3*,.
CCC(C)(C)n1nnnc1C(c1cc2ccc(OC)cc2[nH]c1=O)N1CCc2ccccc2C1 (stereo not drawn),11391,0.8,0.9,16.6,-2.2
COCCCn1c(SCC(=O)NCc2ccco2)nc2sc3c(c2c1=O)CCC3,19443*,-1.7,1.8,8.3,4.4
O=C(Nc1nc(CC(=O)N2CCN(C(=O)c3ccco3)CC2)cs1)c1ccc(=O)[nH]c1,.,.,.,-7.0,.
Cc1cc(NC(=O)C(NC(=O)c2ccc(F)cc2)C23CC4CC(CC(C4)C2)C3)no1 (stereo not drawn),.,.,.,0.0,.
COC(=O)c1ccc(NC(=O)C(=O)NCC(O)(c2ccccc2)C2CC2)cc1 (stereo not drawn),.,.,.,-6.0,.
O=C(CSc1ncnc2c1oc1ccccc12)Nc1cccc(Cl)c1,21833*,0.7,-7.1,-12.2,-7.1
CCOc1ccc(C(=O)NC(=S)Nc2ccccc2N2CCC(C)CC2)cc1[N+](=O)[O-],?,-0.3,0.0,11.2,-2.2
O=C(Cn1cc([N+](=O)[O-])cn1)Nc1ccn(Cc2c(F)c(F)cc(F)c2F)n1,23297*,-1.6,?,-3.0,2.7
CC1(C)CC(NC(=O)C23CCC(C)(C2Br)C3(C)C)CC(C)(C)N1 (stereo not drawn),3593,5.0,5.9,1.0,34.6*
CC(=O)c1nnn(-c2nc(N)nc(N(c3ccccc3)c3ccccc3)n2)c1C,22006*,-1.9,?,-5.0,-0.7
COc1ccc(NC(=O)C(CC(C)C)N2C(=O)c3ccccc3C2=O)cc1 (stereo not drawn),.,.,.,-6.0,.
CC(C)(C)C(=O)N1CCc2ccc(NC(=O)c3ccc4c(c3)OCO4)cc21,.,.,.,16.0,.
COc1ccc(N(CC(=O)Nc2ccc(S(=O)(=O)N3CCCCC3)cc2)S(C)(=O)=O)cc1OC,19464*,1.3,?,9.2,1.4
CC(=O)N1CCN(c2ccc(NC(=O)c3ccc4c(c3)OCCO4)cc2)CC1,8819,-5.2,2.2,-4.7,-8.1
COc1ccc(C(=O)CSc2nnc(-c3cccnc3)n2Cc2ccco2)cc1,10586,-5.5,-0.3,-10.8,3.6
Cc1cc(Nc2ccccc2Cl)nc(-c2ccccc2O)n1,4056,2.8,0.3,-14.5,35.9*
O=C(Oc1coc(CSc2nnc(NC(=O)C3CC3)s2)cc1=O)c1ccc(Br)o1,.,.,.,-13.0,.
CC1(C)CC(NC(=O)C23CCC(C)(/C(=N/O)C2)C3(C)C)CC(C)(C)N1 (stereo not drawn),22387*,0.5,?,.,-0.9
Cn1c(SCC(=O)N2CCN(c3ccccc3)CC2)nnc1-c1ccncc1,3570,5.4,-0.1,-8.9,5.7
CCn1c(SCC(=O)N2CCN(c3ccc(F)cc3)CC2)nnc1-c1ccncc1,20103*,1.1,-1.6,-12.6,-3.6
CCN1C(=O)Cc2cc(NC(=O)Cc3cccs3)ccc21,.,.,.,6.0,.
CCCCOC(=O)c1ccc(NC(=O)c2ccoc2C)cc1,20473*,-3.7,0.3,-22.3,0.9
CCC1CCCCN1Cc1ccc(CNS(=O)(=O)c2ccc3c(c2)oc(=O)n3C)o1 (stereo not drawn),22053*,-2.3,-5.8,-8.0,-10.0
SMILES,Autofluor counter,Anthrax LF prot,BoNT-A LC inh2,SSB-PriA inh,BoNT F protease
COc1cc(C(NC(=O)CCl)NC(=O)CCl)ccc1OCCC(C)C,.,.,.,13.0,.
O=C(Oc1cccc(OC(=O)N2CCOCC2)c1)N1CCOCC1,.,.,.,-12.0,.
COc1ccc(Cn2cnc3c4cc(C)ccc4n(CC(=O)NCCC(C)C)c3c2=O)cc1,.,.,.,-15.0,.
COCCCn1c(SCC(=O)N2CCCCC2C)nnc1-c1ccco1 (stereo not drawn),16205*,-3.2,-0.2,-12.6,0.7
COc1ccc(N2C(=O)NC(NC(=O)c3ccncc3)(C(F)(F)F)C2=O)cc1 (stereo not drawn),22275*,2.6,0.6,0.4,2.0
O=C(CSc1nnc(COc2ccccc2)o1)Nc1ccc(OC(F)(F)F)cc1,.,.,.,9.0,.
Cc1ccc(NC(=O)CCn2cnc3cc(C)c(C)cc32)cc1,10548,-4.8,-0.1,-2.0,2.5
CC(=O)Nc1ccc(NC(=O)CN(c2cccc(C)c2)S(C)(=O)=O)cc1,22430*,-1.5,-0.2,0.1,-2.8
COc1cc(OC)c(C2C(C(=O)Nc3ccc(C)cc3C)=C(C)Nc3ncnn32)cc1OC (stereo not drawn),23198*,-3.2,-0.2,-2.0,-0.7
